For 14 molecules, binding signal results are on record in publication PMC12136788.

Numbering of substitutions follows the chain as printed. In all, about 5,800 sequences were measured (“enrichment r”: median about 0.68, highest 2% from about 11 on). This is one part of a sample in which the highest values are shown more often than they occur.

B1: ENSG00000107863:be:win_4801|CDS|ENSG00000107863|bound_else_gene|NA|bound_elsewhere_windowed (ssRNA)
RNA: GGGAGUUCUACAGUCCGACGAUCUCCAGUCGACUGAGCCCUGAGGUGCAAUCCGUGGCAGAGAGCAAGGGGGACGAGGCAGAUGACGAGAGAAGCGAACUCAUCAGUGAAGGGCGGCCUGUGGAAACCGACAGCGAGAGCGAGCAACAGAGGAUUGAGCAUCA
B2: chr17:41691520:41691533:+|3pUTR|ENSG00000173812|msi1_unk|total|mutant (ssRNA)
RNA: GGGAGUUCUACAGUCCGACGAUCGGAACAAAUCUCAAACUGAUCCAUCAGUCAUGCCGCCCGCUGCCGAGCUUGCAACUUAACCGCAGCAGCUGCCCAAUGCCAUGUGAAGUAACAAACUGGUUUUUGGUUUUUUUUUCCCCUCAACAGAGGAUUGAGCAUCA
B3: chr19:5558166:5561399:-|three_prime_utr|ENSG00000223573|control|control|control (ssRNA)
RNA: GGGAGUUCUACAGUCCGACGAUCCCAGCUGAUGCACACUGCUUCAGACACUCCUGCUGGAGCCCCAGUCCCUGACAAGGACCUAGGACAUUUUUGCUCCUGCCCAGCCUAUCGGGAGGGAGCCUUGAGCCUUUCAGCUCUGCUCAACAGAGGAUUGAGCAUCA
B4: ENSG00000070961:be:win_51|CDS|ENSG00000070961|bound_else_gene|NA|bound_elsewhere_windowed (ssRNA)
RNA: GGGAGUUCUACAGUCCGACGAUCUUUGAAGGAAGCUAAUCAUGAUGGAGACUUUGGAAUUACGCUCGCAGAGCUGCGGGCUCUCAUGGAGCUCAGGUCCACAGAUGCAUUACGAAAAAUACAGGAAAGCUAUGGAGAUGUCUACAACAGAGGAUUGAGCAUCA
B5: chr16:48080881:48083801:-|three_prime_utr|ENSG00000140798|control|control|control (ssRNA)
RNA: GGGAGUUCUACAGUCCGACGAUCUGAGUUUGACAAGCCUGAAGUCCUUGCAGAGAAGCCAGAUUCUGCAUUUGCGAUGUUACUAGCAGCAGAAGUCAGAUUGUAGAGGUCCUGGCGGCUGAUUCUAGAGGAGGAAGAGGCUCUCAACAGAGGAUUGAGCAUCA
B6: chr1:205790044:205790145:-|3pUTR|ENSG00000133065|msi1|FALSE|bound_elsewhere (ssRNA)
RNA: GGGAGUUCUACAGUCCGACGAUCAGAUUCUUCUGCCUCUUUCUCCUUUCCAGACCCCUACUCUGUGCAGUGCUGACCACAGCUAGAGCCACCGCCCCAUUGCUCAACCAGUAUUUAUUUCCCUAAACGACCCUUCCUCACAUUCAACAGAGGAUUGAGCAUCA
B7: chr11:107429260:107429366:-|CDS|ENSG00000152404|unk|FALSE|unique (ssRNA)
RNA: GGGAGUUCUACAGUCCGACGAUCGAGGAAACCCACAUAUUCAGAUAAAGCACAAAAUUGUCAAGAAAGUAGAGAAUCAGACUUAGUAAAAUAUGGUAACAGUUCAAGGGAUAGAUAUGCUACAACAGAUACUGCAAAAAAUAGCAACAGAGGAUUGAGCAUCA
B8: chr7:5606511:5606625:+|3pUTR|ENSG00000075618|msi1_unk|FALSE|overlapping (ssRNA)
RNA: GGGAGUUCUACAGUCCGACGAUCGGGUGUCUUGGUCUUUUAUUUUUUGUAAGUGUCAUUUGUAUAACUCUAAACGCCCAUGAUAGUAGCUUCAAACUGGAAAUAGCGAAAUAAAAUAACUCAGUCUGCAGCCCCAGGCCGGCCCAACAGAGGAUUGAGCAUCA
B9: chr11:62152232:62152344:+|3pUTR|ENSG00000149503|unk|FALSE|unique (ssRNA)
RNA: GGGAGUUCUACAGUCCGACGAUCUGCUCUGUAAAUAGUUGUUUUAAUUUAGCUGAAUGUUAGCAUUUUAGUCUUUGGCAUUUUAGCGUUUGGGAGGUAGAUUAAUAAAGUAUAUUCCUUCAAGCCUGCUGUUGAUACCAUGAACAACAGAGGAUUGAGCAUCA
B10: chr10:104129887:104130138:-|three_prime_utr|ENSG00000197748|control|control|control (ssRNA)
RNA: GGGAGUUCUACAGUCCGACGAUCAAAAAAUCAUUUCAUUUGGGUAAAAUGAUUUCCUUUUCUUUCUUACUGGGAAAUUGAAGUAGCAUGUCCUCUGAGUUGCAUGUUUUAGAUAAAAAAUUGUUUAAUUUUAGCCUUAAUUGUCAACAGAGGAUUGAGCAUCA
B11: chr15:38352922:38353023:+|3pUTR|ENSG00000166068|msi1|total|mutant (ssRNA)
RNA: GGGAGUUCUACAGUCCGACGAUCUACAUAUAAAUUUAUUUCUUUUGCAGAGCAUUAUAUUACUGGAUGUUUAAUUUACAAAACCGUUGGGUAAAUGUUCCAACAAACUUUAAAGUACCUUGAAGUCAAAUUGUCUGUUUUUGUCAACAGAGGAUUGAGCAUCA
B12: chr3:46835109:46836203:-|three_prime_utr|ENSG00000160808|control|control|control (ssRNA)
RNA: GGGAGUUCUACAGUCCGACGAUCUGAAGGCACAAGCUGUUCCAGUAUAAUAAAGAAAAUAAUUAAAUUAAGAAAAGUUAUACUAGAAAUAAGAUAUAGGUAUGAUUAUUAUUAAUCAUUAGUUUGUAGUAUUACUUUGUUCUACAACAGAGGAUUGAGCAUCA
B13: chr18:9400975:9401076:+|3pUTR|ENSG00000128791|msi1|FALSE|unique (ssRNA)
RNA: GGGAGUUCUACAGUCCGACGAUCUAUAAAAAUAGAUAAUGCUCUUGGACACAUUUUGUAUUAUUCAUGAUCUGAAUAGUAGUUAGUUAAAAGAUCAUUUGUAAUAUUAUGAUCAACUGUUAUAAAUUAAGGUCUUAAUACCUUCAACAGAGGAUUGAGCAUCA
B14: chr15:38352922:38353023:+|3pUTR|ENSG00000166068|msi1|FALSE|unique (ssRNA)
RNA: B11 RNA with C83U, C84A

The assay has as its target T1, UNK ZnF1-6 (called full-length) (human, UniProt Q9C0B0 30-357).
T1 sequence: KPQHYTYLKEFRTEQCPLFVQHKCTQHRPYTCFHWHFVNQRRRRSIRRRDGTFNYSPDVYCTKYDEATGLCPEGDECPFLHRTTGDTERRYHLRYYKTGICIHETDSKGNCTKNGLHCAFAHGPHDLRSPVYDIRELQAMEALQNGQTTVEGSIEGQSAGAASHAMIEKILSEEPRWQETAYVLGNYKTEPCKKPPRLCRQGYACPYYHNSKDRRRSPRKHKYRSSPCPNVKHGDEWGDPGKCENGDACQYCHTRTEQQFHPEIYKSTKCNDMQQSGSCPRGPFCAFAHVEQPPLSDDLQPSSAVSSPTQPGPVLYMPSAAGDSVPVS
The experiment in a line: nsRBNS (natural sequence RNA bind-n-seq); RBNS binding buffer (assumed for nsRBNS): 25 mM Tris pH 7.5, 150 mM KCl, 3 mM MgCl2, 0.01% Triton X-100, 500 ug/ml BSA, 20 U/ml SUPERase-In, 4 C; UNK is unkempt and MSI1 is Musashi-1; names of the RNAs are library labels; protein concentration not given here; high values mean tight binding.
Regarding B1, the binding signal came out at 0.993 enrichment R.

As for B2, the binding signal was determined as 0.624 enrichment R.

With B3, the binding signal is 0.786 enrichment R.

In turn, B4 registered a binding signal of 0.507 enrichment R.

As for B5, the binding signal came out at 1.15 enrichment R.

In the case of B6, the binding signal was found to be 1.07 enrichment R.

Turning to B7, the binding signal was 1.66 enrichment R.

B8: the binding signal is 1.39 enrichment R.

As to B9, the binding signal came to 110 enrichment R.

In the case of B10, the binding signal amounted to 13.5 enrichment R.

With B11, the binding signal came out at 0.824 enrichment R.

Take B12: the binding signal was determined as 4.03 enrichment R.

B13: the binding signal came out at 2.18 enrichment R.

The molecule B14 yielded a binding signal of 1.48 enrichment R.
